# Sampled rows, rich in hits. Any-hit rate of the full collection: about 2.7%.
# CHT inh – inhibitors of human choline transporter CHT | Q9GZV3 | CHT-expressing cells, membrane potential dye, choline response; active compounds read low | B-score at 10 µM | hit rate 0.86% among 310,000 | AID 488975;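 active = B-score over 3 SD under the library average, and starting fluorescence ratio not unusually high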;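 also: choline stimulus applied at its EC90 after an EC20 pre-addition; B-score computed on integrated fluorescence ratio after choline addition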
# IDE act – IDE (human) activation, cell-based; P14735; HEK cells, FAbeta-B cleavage, fluorescence polarization; 0% vehicle, 100% cell-free pure enzyme wells; activation, % at 5.96 µM; hit rate 0.073% among 340,000;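 active = activation above the mean of all tested compounds plus 3 SD, set per screening campaign, cut at about 17% in these data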
# CHT PAM – human CHT allosteric activation; hit rate 0.49% among 310,000; B-score at 10 µM; Q9GZV3; CHT-expressing cells, membrane potential dye, choline EC20; active compounds read high; LV-AA mutant CHT in HEK293 cells;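 active = initial fluorescence not abnormally high and integrated response B-score, plate-corrected, over 3 SD above library mean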
# ANO1 block – blocks the mouse calcium-activated chloride channel TMEM16A; HEK293 TMEM16A/YFP iodide influx fluorescence, ionomycin; hit rate 1.2% among 310,000; Q8BHY3; normalized B-score (activity score, 25-100; higher = stronger inhibition) at 10 µM;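 active = ratio plate-corrected score three or more library SD toward inhibition, starting fluorescence score within five deviations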;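 also: score derived from kinetic fluorescence span divided by baseline fluorescence per well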
# IDE cell inh – cellular human IDE inhibition; HEK cells, FAbetaB cleavage, fluorescence polarization; inhibition, % at 5.59 µM; hit rate 0.41% among 320,000; AID 434962;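 active = percent inhibition above the average of all tested compounds plus 3 SD, set per screening campaign, cut at about 16% in these data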;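 also: IDE supplied by intact live HEK cells; FP after avidin binding of uncleaved biotin substrate so inhibition keeps polarization high; 0% = DMSO wells and 100% = 60 µM reference IDE inhibitor Ii1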
# TMEM16A act – activators or potentiators of mouse TMEM16A chloride channel; HEK293 TMEM16A/YFP-H148Q/I152L, iodide quench fluorescence; active compounds read low; B-score at 10 µM; hit rate 0.3% among 340,000; AID 623877;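 active = fluorescence-ratio B-score plate-corrected deviation score at least 3 library SD below zero, with starting fluorescence score within 5 deviations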;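 also: channel opened by trigger with iodide after compound preincubation; score built on the fluorescence ratio of max minus min over baseline; more negative score means more quench and so TMEM16A activation or potentiation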
# CHT act confirm – human CHT activation, confirmatory screen; shares compounds with CHT PAM; CHT-expressing cells, membrane potential dye fluorescence (FDSS); % of choline EC20–EC90 response window; HEK293 expressing CHT LV-AA mutant; choline added at its EC20; activation, % at 10 µM; hit rate 91% among 2,500; AID 504833;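 active = primary screen active, with duplicate mean activation above negative control mean plus 3 SD, cut at about 11% in these data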
# HEK293 MP dye – CHT activator counter-screen hit in parental HEK293 cells; shares compounds with CHT PAM; membrane potential dye fluorescence (FDSS); measured after EC20 choline addition; ratio readout change at 10 µM, hits read low; hit rate 62% among 2,500;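 active = duplicate-averaged ratio beyond 3 SD from buffer wells, up or down, though filed actives are nearly all decreases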
# Starred values were filed as active, the others as inactive; i = inactive; · = no result shown; ! = not active in a repeat.
SMILES,CHT inh,IDE act,CHT PAM,ANO1 block,IDE cell inh,TMEM16A act,CHT act confirm,HEK293 MP dye
O=C(NC1CCN(Cc2ccccc2)CC1)c1cc(-c2ccccn2)nc2ccccc12,i,-1,7.8*,i,2,i,48*,-59*
COCCNc1cc(C)c(C#N)c2nc3ccccc3n12,i,-1,i,i,2,i,24*,-49*
Cc1cccn2c(=O)c3cc(C(=O)NC4CCS(=O)(=O)C4)sc3nc12 (centres undefined),i,-1,6.4*,i,1,i,51*,-43*
CCCN1/C(=C(\C#N)C2=NS(=O)(=O)c3ccccc32)N(C)c2ccccc21,·,6,·,·,·,i,·,·
OC(COC1CCCCC1)CN1CCCCC1 (centres undefined),i,6,i,i,5,i,·,·
Cc1cnc(C(=O)OCC(=O)Nc2cc(Cl)ccc2C#N)cn1,·,0,·,·,7,i,·,·
Cc1cc(C)n2nc(-c3cccnc3)nc2n1,i,4,i,i,-2,i,48*,-51*
O=C(c1nn(Cc2ccccc2)c(=O)c2ccccc12)N1CCc2ccccc2C1,i,2,8.4*,i,1,i,28*,i
O=C(Nc1cccnc1)c1ccc2c(c1)C(=O)N(Cc1cccnc1)C2=O,i,-6,i,i,-4,i,16*,-39*
Cc1ccc(CNS(=O)(=O)c2ccc(F)c(F)c2)n1C,i,5,i,i,7,i,·,·
CC(=O)c1cccc(NC(=O)c2cc3ccccn3n2)c1,i,7,i,i,-2,i,35*,-27*
CNc1cc(C)c(C#N)c2nc3ccccc3n12,i,3,i,i,2,i,·,·
COc1ccc(CNCCC(c2ccccc2)c2ccc(OC(C)C)cc2)cc1OC (centres undefined),i,1,7.5*,i,-1,i,8,i
Cc1noc(C)c1C(=O)N(CC(=O)Nc1ccc(Cl)c(C(F)(F)F)c1)Cc1ccco1,·,-1,·,·,0,i,·,·
Cc1ccc(S(=O)(=O)N(C)C)cc1NC(=O)c1cc(C(C)(C)C)nn1Cc1ccccc1,i,8,i,i,-1,i,·,·
Cc1ccccc1C(=O)N1CCC(C(=O)Nc2nccs2)CC1,i,5,i,i,3,i,·,·
Cc1cc(NCCCN2CCOCC2)n2nc(C)c(-c3ccccc3)c2n1,i,-3,9.7*,i,3,i,45*,-57*
COCCOC(=O)c1[nH]c2c(c1C)C(=O)CC(c1ccccc1)C2 (centres undefined),i,-1,i,i,5,i,9,i
O=C(N/N=C/c1cccs1)c1cc(-c2ccncc2)nc2ccccc12,i,2,i,i,3,i,44*,i
COC(=O)C1=C(C)OC(N)=C(C#N)C1c1ccco1 (centres undefined),i,1,i,i,-3,i,·,·
CC(C)[C@H](NC(=O)c1cccc(S(=O)(=O)N2CCOCC2)c1)C(=O)OCC(=O)Nc1cccc(Br)c1,·,3,·,·,·,i,·,·
COc1ccc(S(=O)(=O)NCCCn2ccnc2)cc1Cl,i,4,i,i,4,i,·,·
Cc1cc(=O)[nH]c(SCC(=O)Nc2ccnc3ccccc23)n1,i,5,i,i,0,i,31*,-51*
COC(=O)c1[nH]c2cc(OC)c(OC)cc2c1NC(=O)CN1C[C@H]2C[C@@H](C1)c1cccc(=O)n1C2,·,2,·,·,2,i,·,·
